Where a chain is given by its changes, count along the chain named.

What all share (assay): PBM; 200 nM protein, PBS
Settings in all cases: dsDNA, one strand shown

Assay [1] has as its target T1, SIX6 (Homo sapiens, UniProt O95475 114-200, L167I).
T1 sequence: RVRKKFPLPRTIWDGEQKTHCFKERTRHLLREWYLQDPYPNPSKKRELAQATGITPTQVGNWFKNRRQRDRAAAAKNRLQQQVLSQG

Assay [2] addresses T2, SIX6 (Homo sapiens, UniProt O95475 114-200, L143V).
T2 sequence: T1 sequence with L30V, I54L

Assay [3] addresses T3, SIX6 (Homo sapiens, UniProt O95475 114-200, H141N).
T3 sequence: T1 sequence with H28N, I54L

Assay [4] addresses T4, SIX6 (Homo sapiens, UniProt O95475 114-200, T165P).
T4 sequence: T1 sequence with T52P, I54L

For assay [5], the target named is T5, SIX6 (Homo sapiens, UniProt O95475 114-200, L167M).
T5 sequence: T1 sequence with I54M

Assay [6] addresses T6, SIX6 (Homo sapiens, UniProt O95475 114-200, L143M).
T6 sequence: T1 sequence with L30M, I54L

Assay [7] addresses T7, SIX6 (Homo sapiens, UniProt O95475 114-200, L143I).
T7 sequence: T1 sequence with L30I, I54L

Assay [8] deals with T8, SIX6 (Homo sapiens, UniProt O95475 114-200, T165G).
T8 sequence: T1 sequence with T52G, I54L

The target of assay [9] is T9, SIX6 (Homo sapiens, UniProt O95475 114-200, T139Q).
T9 sequence: T1 sequence with T26Q, I54L

The target of assay [10] is T10, SIX6 (Homo sapiens, UniProt O95475 114-200, T165A).
T10 sequence: T1 sequence with T52A, I54L

Assay [11] deals with T11, SIX6 (Homo sapiens, UniProt O95475 114-200, L167V).
T11 sequence: T1 sequence with I54V

Assay [12] has as its target T12, SIX6 (Homo sapiens, UniProt O95475 114-200).
T12 sequence: T1 sequence with I54L

In assay [13] the target is T13, SIX6 (Homo sapiens, UniProt O95475 114-200, T165I).
T13 sequence: T1 sequence with T52I, I54L

For GATACACC, the binding signal in assay [1] was 11.1 upbm affinity estimate (log intensity, higher = more binding, comparable within an allelic series); in assay [2], 10.4 upbm affinity estimate (log intensity, higher = more binding, comparable within an allelic series); in [3], 11.1 upbm affinity estimate (log intensity, higher = more binding, comparable within an allelic series); in assay [4], 9.65 upbm affinity estimate (log intensity, higher = more binding, comparable within an allelic series); in assay [5] it was 10.7 upbm affinity estimate (log intensity, higher = more binding, comparable within an allelic series); in assay [6] it was 10.9 upbm affinity estimate (log intensity, higher = more binding, comparable within an allelic series). The binding signal in assay [7] is 10.4 upbm affinity estimate (log intensity, higher = more binding, comparable within an allelic series); in assay [8], 11.2 upbm affinity estimate (log intensity, higher = more binding, comparable within an allelic series); in [9] it was 11.2 upbm affinity estimate (log intensity, higher = more binding, comparable within an allelic series); in assay [10] it was 11.1 upbm affinity estimate (log intensity, higher = more binding, comparable within an allelic series); in assay [11], 10.9 upbm affinity estimate (log intensity, higher = more binding, comparable within an allelic series); in [12], 11.1 upbm affinity estimate (log intensity, higher = more binding, comparable within an allelic series). Moreover, the binding signal in [13] is 10.9 upbm affinity estimate (log intensity, higher = more binding, comparable within an allelic series).
Consider GTATCAAA, for which the binding signal is 11.4 upbm affinity estimate (log intensity, higher = more binding, comparable within an allelic series) in assay [1]; 10.5 upbm affinity estimate (log intensity, higher = more binding, comparable within an allelic series) in assay [2]; 11.4 upbm affinity estimate (log intensity, higher = more binding, comparable within an allelic series) in assay [3]; 9.91 upbm affinity estimate (log intensity, higher = more binding, comparable within an allelic series) in [4]; 10.8 upbm affinity estimate (log intensity, higher = more binding, comparable within an allelic series) in assay [5]; 11.2 upbm affinity estimate (log intensity, higher = more binding, comparable within an allelic series) in [6]. For the same sequence, the binding signal in [7] is 10.4 upbm affinity estimate (log intensity, higher = more binding, comparable within an allelic series); in [8] it was 11.3 upbm affinity estimate (log intensity, higher = more binding, comparable within an allelic series); in [9] it was 11.2 upbm affinity estimate (log intensity, higher = more binding, comparable within an allelic series); in assay [10] it was 11.4 upbm affinity estimate (log intensity, higher = more binding, comparable within an allelic series); in assay [11], 11.2 upbm affinity estimate (log intensity, higher = more binding, comparable within an allelic series); in [12] it was 11.2 upbm affinity estimate (log intensity, higher = more binding, comparable within an allelic series). For the same sequence, the binding signal in assay [13] was 11.2 upbm affinity estimate (log intensity, higher = more binding, comparable within an allelic series).
For AGTATATC, the binding signal is 11 upbm affinity estimate (log intensity, higher = more binding, comparable within an allelic series) in assay [1]; 10.3 upbm affinity estimate (log intensity, higher = more binding, comparable within an allelic series) in [2]; 10.9 upbm affinity estimate (log intensity, higher = more binding, comparable within an allelic series) in assay [3]; 9.93 upbm affinity estimate (log intensity, higher = more binding, comparable within an allelic series) in [4]; 10.8 upbm affinity estimate (log intensity, higher = more binding, comparable within an allelic series) in [5]; 10.9 upbm affinity estimate (log intensity, higher = more binding, comparable within an allelic series) in assay [6]. For the same sequence, the binding signal in assay [7] was 10.3 upbm affinity estimate (log intensity, higher = more binding, comparable within an allelic series); in assay [8], 10.9 upbm affinity estimate (log intensity, higher = more binding, comparable within an allelic series); in assay [9], 11 upbm affinity estimate (log intensity, higher = more binding, comparable within an allelic series); in [10], 10.8 upbm affinity estimate (log intensity, higher = more binding, comparable within an allelic series); in assay [11], 10.7 upbm affinity estimate (log intensity, higher = more binding, comparable within an allelic series); in [12], 10.8 upbm affinity estimate (log intensity, higher = more binding, comparable within an allelic series). Also, in assay [13], the binding signal was 10.9 upbm affinity estimate (log intensity, higher = more binding, comparable within an allelic series).
With AGTATCAC, the binding signal in assay [1] was 11.3 upbm affinity estimate (log intensity, higher = more binding, comparable within an allelic series); in assay [2] it was 10.3 upbm affinity estimate (log intensity, higher = more binding, comparable within an allelic series); in [3] it was 11.2 upbm affinity estimate (log intensity, higher = more binding, comparable within an allelic series); in assay [4], 9.74 upbm affinity estimate (log intensity, higher = more binding, comparable within an allelic series); in assay [5] it was 10.6 upbm affinity estimate (log intensity, higher = more binding, comparable within an allelic series); in [6] it was 11 upbm affinity estimate (log intensity, higher = more binding, comparable within an allelic series). The binding signal in assay [7] was 10.3 upbm affinity estimate (log intensity, higher = more binding, comparable within an allelic series); in [8], 11.3 upbm affinity estimate (log intensity, higher = more binding, comparable within an allelic series); in [9], 11.3 upbm affinity estimate (log intensity, higher = more binding, comparable within an allelic series); in assay [10], 11.3 upbm affinity estimate (log intensity, higher = more binding, comparable within an allelic series); in [11], 11 upbm affinity estimate (log intensity, higher = more binding, comparable within an allelic series); in [12], 11 upbm affinity estimate (log intensity, higher = more binding, comparable within an allelic series). In [13], the binding signal was 11 upbm affinity estimate (log intensity, higher = more binding, comparable within an allelic series).
On to GCCTTCGC, for which the binding signal in [1] is 8.84 upbm affinity estimate (log intensity, higher = more binding, comparable within an allelic series); in assay [2] it was 9.04 upbm affinity estimate (log intensity, higher = more binding, comparable within an allelic series); in assay [3], 8.95 upbm affinity estimate (log intensity, higher = more binding, comparable within an allelic series); in assay [4], 9.09 upbm affinity estimate (log intensity, higher = more binding, comparable within an allelic series); in assay [5] it was 8.82 upbm affinity estimate (log intensity, higher = more binding, comparable within an allelic series); in assay [6], 9.06 upbm affinity estimate (log intensity, higher = more binding, comparable within an allelic series). Moreover, the binding signal in [7] was 8.98 upbm affinity estimate (log intensity, higher = more binding, comparable within an allelic series); in [8], 8.83 upbm affinity estimate (log intensity, higher = more binding, comparable within an allelic series); in assay [9], 8.96 upbm affinity estimate (log intensity, higher = more binding, comparable within an allelic series); in assay [10], 8.83 upbm affinity estimate (log intensity, higher = more binding, comparable within an allelic series); in [11], 8.91 upbm affinity estimate (log intensity, higher = more binding, comparable within an allelic series); in [12], 8.85 upbm affinity estimate (log intensity, higher = more binding, comparable within an allelic series). Besides, in [13], the binding signal was 8.83 upbm affinity estimate (log intensity, higher = more binding, comparable within an allelic series).
Take GATCCAGA: the binding signal in assay [1] is 10.5 upbm affinity estimate (log intensity, higher = more binding, comparable within an allelic series); in assay [2], 10 upbm affinity estimate (log intensity, higher = more binding, comparable within an allelic series); in assay [3], 10.4 upbm affinity estimate (log intensity, higher = more binding, comparable within an allelic series); in assay [4], 9.57 upbm affinity estimate (log intensity, higher = more binding, comparable within an allelic series); in assay [5] it was 10.1 upbm affinity estimate (log intensity, higher = more binding, comparable within an allelic series); in [6] it was 10.3 upbm affinity estimate (log intensity, higher = more binding, comparable within an allelic series). Further, the binding signal in assay [7] is 10.1 upbm affinity estimate (log intensity, higher = more binding, comparable within an allelic series); in assay [8], 10.4 upbm affinity estimate (log intensity, higher = more binding, comparable within an allelic series); in [9], 10.6 upbm affinity estimate (log intensity, higher = more binding, comparable within an allelic series); in assay [10] it was 10.4 upbm affinity estimate (log intensity, higher = more binding, comparable within an allelic series); in assay [11], 10.3 upbm affinity estimate (log intensity, higher = more binding, comparable within an allelic series); in assay [12] it was 10.5 upbm affinity estimate (log intensity, higher = more binding, comparable within an allelic series). Also, the binding signal in assay [13] was 10.3 upbm affinity estimate (log intensity, higher = more binding, comparable within an allelic series).
